Hits are enriched below; roughly 4.7% of the tested compounds scored in any of these assays.
HSF1 activator – HSF-1 activators, primary screen, NIH3T3-HGL cells, MG132 stress, luminescence, single point; NIH3T3-HGL HSF-1 luciferase reporter, 8 h; 100% = twice DMSO control signal; activation, % at 9 µM; actives 1.7% (n = 300,000); AID 504408, 2011;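 active = mean replicate activation of at least 50% with a set share of replicates each reaching 50%; inconclusive = only one of those two conditions met; inactive = mean below 50% and too few replicates reaching it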;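 note: 0% = median of the neutral control wells and 100% = twice that signal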
TWEAK Fn14 block – inhibitors of TWEAK-Fn14 signaling, primary screen, luciferase reporter cells, uHTS. actives 2% (n = 360,000). inhibition, % at 10 µM. AID 1159606, 2016. TWEAK-stimulated Fn14 reporter cells, luciferase luminescence, 8 h; in the data active = inhibition above about 50%
LMP1 NFkB inh – EBV LMP1-driven NF-kappaB luciferase reporter inhibitors, primary screen, cell-based, luminescence, single point. LMP1-induced NF-kappaB luciferase reporter cells. inhibition, % at 12.5 µM. actives 0.69% (n = 350,000). AID 504558, 2011; in the data active = inhibition above about 41%; inconclusive = no clear call, values can overlap the other calls;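 note: 0% = neutral control wells and 100% = reference inhibitor control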
TROY signal inh – inhibitors of TROY-driven NF-kB signaling, primary screen, Q293 LMP1-TROYcd cells, NF-kB luciferase, uHTS. Q293 LMP1-TROYcd NF-kB luciferase reporter, 4 h. inhibition, % at 10 µM. actives 0.98% (n = 360,000);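 active = compounds whose plate-normalised and pattern-corrected inhibition of the luciferase reporter signal at the single screening dose is 50% or more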
HSP90 inh – HSP90 inhibitors, primary screen, cell lysate, luminescence. Heat shock protein HSP 90 (rabbit reticulocyte lysate; luciferase refolding). inhibition, % at 5.6 µM. actives 0.91% (n = 290,000). AID 1789, 2009. Rabbit reticulocyte lysate, luciferase refolding luminescence, 3 h;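 active = inhibition above the screen-wide mean plus 3 SD, computed separately per campaign, cut at about 16% in these data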;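 note: 0% = DMSO wells and 100% = 60 µM geldanamycin wells; inhibitors lower the luminescence because luciferase stays unfolded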
HSF1 inh – HSF1 inhibitors in luciferase reporter cells, primary screen, cell-based, NIH3T3, luminescence | activity change, negative = inhibition, % at 7.5 µM (by protocol) | NIH3T3-HGL HSE-luciferase, MG132-induced, luminescence 8 h; active compounds read low | actives 0.77% (n = 300,000);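 active = more than half of replicate wells show activity change below -50%, luminescence cut by over half; inconclusive = some wells, but at most half, below -50%; inactive = no replicate well below -50%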;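 note: luciferase reports HSF-1 transcriptional activity via heat shock element; 0% = median of DMSO wells and -100% = zero luminescence signal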
Starred values were filed as active, the others as inactive; ? = inconclusive; · = no result given.

SMILES	HSF1 activator	TWEAK Fn14 block	LMP1 NFkB inh	TROY signal inh	HSP90 inh	HSF1 inh
COc1ccc2oc(=Nc3cc(F)ccc3F)c(C(N)=O)cc2c1	70*	-12	-6	-23	-1	34
O=C(CCl)Nc1sccc1C(=O)c1ccccc1	61*	5	20	7	·	43
Nc1ccc(O)c(-c2nc3ccccc3s2)c1	10	12	-16	-9	1	-1
CC1=C(C(=O)N2CCCCCC2)CC(CC(=O)NC(c2ccccc2)c2ccccc2)C(=O)N1Cc1ccccc1 (stereo not given)	·	-10	·	-5	·	·
CN=C1S/C(=C\c2ccc(O)c(Br)c2)C(=O)N1C	6	42	45*	-5	1	-3
Cc1cc(NC(=O)Cn2cnc3sc(C)c(C)c3c2=O)no1	·	-8	·	8	·	·
CCCC(=O)Nc1sc(C(=O)Nc2cccc(N)c2)c(C)c1C(=O)OC	-71	-10	-13	-20	-2	-67*
CCCS(=O)(=O)NC(=O)C1(C)CCN(C(=O)c2ccc3ccccc3n2)C1 (stereo not given)	·	2	·	-4	·	·
Cc1ccc2[nH]cc(C(=O)CN3CCOCC3)c2c1	-7	22	1	-7	0	0
O=C(Sc1cccc2cccnc12)c1ccccc1Br	207*	101*	-23	-19	2	138
CCCc1nnc(NC(=O)c2cccc(OC)c2)s1	38	-8	-19	-56	-3	13
C=CCc1c(C)nc2cc(-c3ccc(C)cc3)[nH]n2c1=O	12	63*	12	37	10	7
COc1ccc(/C=C2\OC(=O)c3c(OC)cccc32)cc1OC	76*	-53	-16	-73	1	39
C/C(=C/CCC(C)C1CCC2(C)C3CCC4C(C)(C)C(=O)CCC4(C)C3=CCC12C)C(=O)O (stereo not given)	-8	·	·	·	·	-1
COc1ccccc1NC(=O)COC(=O)Cn1c(C)csc1=O	·	3	-3	-8	·	·
O=C(COC(=O)/C=C/c1cccc(F)c1)NC1CCCCC1	·	-15	-3	-11	·	·
NC(=O)c1[nH]cnc1N=NN(CCO)Cc1ccccc1	·	3	2	5	·	·
O=c1cc(CN2CCN(c3ccc(Cl)c(Cl)c3)CC2)c2c(ccc3ccccc32)o1	·	0	·	11	·	·
CN(C)S(=O)(=O)c1cccc(NC(=O)c2ccc(COc3ccccc3)cc2)c1	7	90*	16	58*	3	6
O=C(CN1CCC(C(=O)c2ccc(Cl)cc2)CC1)Nc1ccc2c(c1)OCCO2	-25	62*	-1	29	0	-17
Cc1cccc(Nc2ncccc2C(=O)O)c1C	-67	-4	-2	-16	4	-58*
COC(=O)c1ccc2nc(NC(=O)CSCC(=O)OCC(=O)c3ccccc3)sc2c1	-25	42	-20	49	4	-17
O=C(c1cc(COc2c(F)cccc2F)on1)N1CC[C@@H]2CCCC[C@H]2C1	·	-41	-8	-64	·	·
CC(=O)Nc1ccc2c(c1)OCCO2	6	6	1	7	-1	-1
CC(/C=N/NC(=O)c1cc(-c2ccccc2)nc2ccccc12)=C\c1ccco1	55*	23	0	-5	11	19

From PubChem
